# Assay results reported in the supplement of paper PMC8728848.
# This excerpt belongs to a sample that is enriched for the strongest signals.
# Experiments:
# Test in all cases: glycan array binding signal (z-score within array); higher = stronger binding
# Conditions in all cases: glycan notation: IUPAC condensed, linker removed
# [1] = molecular target: Fuc(a1-2)Gal(b1-3)GalNAc(b1-3)Gal(a1-4)Gal(b1-4)Glc
# How it was run: (§1)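 Negative Z-scores can be read as non-binding. The Z-score is calculated within each array and then averaged across arrays of one protein sequence at different concentrations or buffers and across linkers. Arrays, 3228 in all, were curated from the Consortium for Functional Glycomics database and kept only where the protein sequence was available.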
# [2] = molecular target: Fuc(a1-2)Gal(b1-3)[Fuc(a1-4)]GlcNAc
# How it was run: as §1
# [3] = molecular target: Fuc(a1-2)Gal(b1-4)[Fuc(a1-3)]GlcNAc
# How it was run: as §1
# [4] = molecular target: Fuc(a1-2)Gal(b1-4)[Fuc(a1-3)]GlcNAc(b1-2)Man(a1-3)[Fuc(a1-2)Gal(b1-4)[Fuc(a1-3)]GlcNAc(b1-2)Man(a1-6)]Man(b1-4)GlcNAc(b1-4)[Fuc(a1-6)]GlcNAc
# How it was run: as §1
# [5] = molecular target: Fuc(a1-2)Gal(b1-4)[Fuc(a1-3)]GlcNAc(b1-3)Gal(b1-4)[Fuc(a1-3)]GlcNAc
# How it was run: as §1
# [6] = molecular target: Fuc(a1-2)Gal(b1-4)[Fuc(a1-3)]GlcNAc(b1-3)Gal(b1-4)[Fuc(a1-3)]GlcNAc(b1-3)Gal(b1-4)[Fuc(a1-3)]GlcNAc
# How it was run: as §1
# [7] = molecular target: Fuc(a1-2)[Gal(a1-3)]Gal(b1-3)GlcNAc
# How it was run: as §1
# [8] = molecular target: Fuc(a1-2)[Gal(a1-3)]Gal(b1-4)Glc
# How it was run: as §1
# [9] = molecular target: Fuc(a1-2)[Gal(a1-3)]Gal(b1-4)GlcNAc
# How it was run: as §1
# [10] = molecular target: Fuc(a1-2)[Gal(a1-3)]Gal(b1-4)GlcNAc(b1-2)Man(a1-3)[Fuc(a1-2)[Gal(a1-3)]Gal(b1-4)GlcNAc(b1-2)Man(a1-6)]Man(b1-4)GlcNAc(b1-4)GlcNAc
# How it was run: as §1
# [11] = molecular target: Fuc(a1-2)[Gal(a1-3)]Gal(b1-4)[Fuc(a1-3)]GlcNAc
# How it was run: as §1
# [12] = molecular target: Fuc(a1-2)[GalNAc(a1-3)]Gal(b1-3)GalNAc(b1-3)Gal(a1-4)Gal(b1-4)Glc
# How it was run: as §1
# [13] = molecular target: Fuc(a1-2)[GalNAc(a1-3)]Gal(b1-4)GlcNAc(b1-2)Man
# How it was run: as §1
# [14] = molecular target: Fuc(a1-2)[GalNAc(a1-3)]Gal(b1-4)GlcNAc(b1-3)Gal(b1-4)GlcNAc
# How it was run: as §1
# Fuc(a1-4)GlcNAc = molecular target: Fuc(a1-4)GlcNAc
# How it was run: as §1
# Fuc(b1-3)GlcNAc = molecular target: Fuc(b1-3)GlcNAc
# How it was run: as §1
# [15] = molecular target: Gal(a1-3)Gal(b1-3)GlcNAc(b1-6)GalNAc
# How it was run: as §1
# Gal(a1-3)Gal(b1-4)Glc = molecular target: Gal(a1-3)Gal(b1-4)Glc
# How it was run: as §1
# Gal(a1-3)Gal(b1-4)GlcNAc = molecular target: Gal(a1-3)Gal(b1-4)GlcNAc
# How it was run: as §1
# [16] = molecular target: Gal(a1-3)Gal(b1-4)[Fuc(a1-3)]GlcNAc
# How it was run: as §1
# [17] = molecular target: Gal(a1-4)Gal(b1-4)GlcNAc(b1-2)Man(a1-3)[Gal(a1-4)Gal(b1-4)GlcNAc(b1-2)Man(a1-6)]Man(b1-4)GlcNAc(b1-4)GlcNAc
# How it was run: as §1
# [18] = molecular target: Gal(b1-3)[Neu5Ac(b2-6)]GalNAc
# How it was run: as §1
# Gal(b1-4)Gal = molecular target: Gal(b1-4)Gal
# How it was run: as §1
# [19] = molecular target: Gal(b1-4)GlcNAc(b1-2)Man(a1-3)Man(b1-4)GlcNAc(b1-4)GlcNAc
# How it was run: as §1
binder,measurement,setting,value
PLU (Photorhabdus luminiscence) (protein) HHHHHHENLYFQSSIVFASIDPRSNPLQTSSQNYVDIPGLKLDVSKYSNSPCLTALITLNIPTPYASGNNFPGGNFAIVTDQGEQLAYGGFTYSSKIPENSGRMPFTLVARYSLASNVSTIKAQWSNIRGSTVHIDSYASISAVIQCNQLV,glycan array binding signal (z-score),[1],-0.183
same,glycan array binding signal (z-score),[2],5.25
same,glycan array binding signal (z-score),[3],3.55
same,glycan array binding signal (z-score),[4],0.621
same,glycan array binding signal (z-score),[5],3.58
same,glycan array binding signal (z-score),[6],5.21
same,glycan array binding signal (z-score),[7],4.43
same,glycan array binding signal (z-score),[8],3.43
same,glycan array binding signal (z-score),[9],3.83
same,glycan array binding signal (z-score),[10],3.78
same,glycan array binding signal (z-score),[11],5.59
same,glycan array binding signal (z-score),[12],-0.33
same,glycan array binding signal (z-score),[13],3.66
same,glycan array binding signal (z-score),[14],11.7
same,glycan array binding signal (z-score),Fuc(a1-4)GlcNAc,0.546
same,glycan array binding signal (z-score),Fuc(b1-3)GlcNAc,-0.329
same,glycan array binding signal (z-score),[15],-0.253
same,glycan array binding signal (z-score),Gal(a1-3)Gal(b1-4)Glc,-0.284
same,glycan array binding signal (z-score),Gal(a1-3)Gal(b1-4)GlcNAc,-0.298
same,glycan array binding signal (z-score),[16],-0.21
same,glycan array binding signal (z-score),[17],-0.137
same,glycan array binding signal (z-score),[18],-0.298
same,glycan array binding signal (z-score),Gal(b1-4)Gal,-0.25
same,glycan array binding signal (z-score),[19],-0.227
